The values below come from the supplement of paper PMC3334620.

Whole data set: some 33,000 sequences, median “E-score (-0.5 to 0.5)” near -0.016, cut for the highest 2% near 0.32. This excerpt belongs to a sample that is enriched for the highest values.

The target in the assay is T1, Stp1 (UniProt B3LFK1).
T1 sequence: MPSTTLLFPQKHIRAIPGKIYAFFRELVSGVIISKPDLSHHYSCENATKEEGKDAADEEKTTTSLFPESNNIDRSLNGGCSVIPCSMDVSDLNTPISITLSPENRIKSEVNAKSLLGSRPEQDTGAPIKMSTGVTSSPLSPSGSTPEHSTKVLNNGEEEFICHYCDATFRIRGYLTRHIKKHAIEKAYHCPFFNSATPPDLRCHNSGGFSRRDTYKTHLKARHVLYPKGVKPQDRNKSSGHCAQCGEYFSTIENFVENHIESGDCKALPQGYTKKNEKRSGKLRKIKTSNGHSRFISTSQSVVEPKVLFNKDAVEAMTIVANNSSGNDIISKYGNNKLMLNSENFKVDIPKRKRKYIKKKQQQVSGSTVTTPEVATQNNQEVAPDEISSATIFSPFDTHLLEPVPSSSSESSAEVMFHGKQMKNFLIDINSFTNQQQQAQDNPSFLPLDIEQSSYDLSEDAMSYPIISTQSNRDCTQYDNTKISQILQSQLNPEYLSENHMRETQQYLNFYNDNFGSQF
The assay is described as follows: PBM E-score (8-mer binding enrichment) (E-score (-0.5 to 0.5)); higher = stronger / more preferred TF binding. As to conditions: protein concentration: 200 nM; construct: GST-full length. A digest of the protocol: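 Using PURExpress in vitro transcription/translation, GST-tagged yeast transcription factors were made in full-length or DNA-binding-domain form. These were applied at about 100-200 nM to double-stranded universal all-10-mer Agilent arrays, and bound protein was detected with fluorescent anti-GST. Scans were normalised with masliner before the Universal PBM Analysis Suite assigned E-scores to ungapped eight-base words pooled with their reverse complements.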
In the case of CCTGCGGC, the “PBM E-score” value amounted to 0.331.

For ACACACGT, the “PBM E-score” value is 0.0897.

On to ACCGCTCA, for which the “PBM E-score” value came to 0.0634.

On to AATGTCCT, for which the “PBM E-score” value stood at -0.246.

On to CGGCGTTA, for which the “PBM E-score” value was determined as 0.454.

With CAAACGGG, the “PBM E-score” value is 0.175.

Turning to CGCGTTTA, the “PBM E-score” value is -0.0505.

Consider ATGCCGGG, for which the “PBM E-score” value came to -0.0642.

On to GACGGAAC, for which the “PBM E-score” value is -0.0397.

In the case of CTACGGTA, the “PBM E-score” value was -0.146.

ACTACGGA: the “PBM E-score” value is -0.0355.

Take GCGCGGCC: the “PBM E-score” value turned out to be 0.4.

As for CACGCCGC, the “PBM E-score” value is 0.417.

Regarding AGAAGTTC, the “PBM E-score” value was 0.0255.

On to ATGGCGCC, for which the “PBM E-score” value was found to be 0.34.

Regarding CGGCAACG, the “PBM E-score” value was 0.368.

TGCCAGCA: the “PBM E-score” value was 0.01.

On to ACCGTACA, for which the “PBM E-score” value was 0.117.

Regarding CCATCCAA, the “PBM E-score” value stood at 0.0222.

As for GCCTCACC, the “PBM E-score” value turned out to be 0.327.

With ACTGGTCA, the “PBM E-score” value was -0.105.

As for AGCCGCCG, the “PBM E-score” value turned out to be 0.361.

In the case of CACACGGA, the “PBM E-score” value is 0.253.

Regarding GGGCCGCA, the “PBM E-score” value is 0.285.

For the sequence AACGCGGC, the “PBM E-score” value turned out to be 0.443.

With AACGCCCA, the “PBM E-score” value was 0.122.

Turning to ACGCGCCG, the “PBM E-score” value turned out to be 0.412.

Consider AGCGCGCG, for which the “PBM E-score” value was 0.196.

For the sequence CTACCTCA, the “PBM E-score” value is -0.152.

For the sequence CGGCGCCA, the “PBM E-score” value stood at 0.463.

Consider ATTTTGAA, for which the “PBM E-score” value is 0.277.

Consider CCGACCAG, for which the “PBM E-score” value turned out to be -0.144.

Consider CCATACGG, for which the “PBM E-score” value worked out at 0.395.

Turning to GCGCGGAA, the “PBM E-score” value was 0.263.

Take CTCTGAAA: the “PBM E-score” value was 0.0291.

As for CTCGGCAA, the “PBM E-score” value turned out to be 0.1.

As to CCTAAGCC, the “PBM E-score” value amounted to -0.355.

As for CTGGCGCC, the “PBM E-score” value turned out to be 0.314.

TCAATGAA: the “PBM E-score” value is 0.0662.

With CTGCGCCA, the “PBM E-score” value was 0.106.

On to ATAGCGCG, for which the “PBM E-score” value was 0.136.

CTGCATTC: the “PBM E-score” value was determined as -0.111.

For the sequence ACTCTCAG, the “PBM E-score” value was determined as 0.0178.

In the case of AGGTAGCG, the “PBM E-score” value was -0.105.

As to CCGCGCCG, the “PBM E-score” value amounted to 0.462.

On to AGGCAACA, for which the “PBM E-score” value was 0.143.

Consider ACGCCGTC, for which the “PBM E-score” value worked out at 0.41.

With CCACGCCG, the “PBM E-score” value is 0.34.

Turning to AATGGCGC, the “PBM E-score” value is 0.253.

On to AGGGAGTG, for which the “PBM E-score” value is -0.0747.

For GAAACGAC, the “PBM E-score” value was 0.0801.

For the sequence AGGCTCCA, the “PBM E-score” value amounted to -0.0273.

Turning to CGAGGCCA, the “PBM E-score” value turned out to be -0.178.

As for GGTGAGGA, the “PBM E-score” value came to 0.0236.

Regarding GCAATGGC, the “PBM E-score” value was found to be -0.116.

In the case of GTTGGGCA, the “PBM E-score” value was 0.0977.

Turning to CTGGTGCC, the “PBM E-score” value was 0.252.

As to ACTGCGGA, the “PBM E-score” value is 0.0949.

Consider CCGCGGGC, for which the “PBM E-score” value was 0.215.

For ACGCACGC, the “PBM E-score” value was 0.265.

For AATGTGCC, the “PBM E-score” value is 0.323.

Turning to AGTCGCCA, the “PBM E-score” value was -0.199.

Turning to AACTTCAT, the “PBM E-score” value turned out to be 0.092.

In the case of AAGCGAGC, the “PBM E-score” value was found to be 0.0162.

Regarding ATTACGGC, the “PBM E-score” value was 0.341.

On to ACGTGTTA, for which the “PBM E-score” value is 0.116.

Turning to ACGAGCCA, the “PBM E-score” value amounted to -0.0521.

As for ATTTCGCA, the “PBM E-score” value turned out to be 0.111.

In the case of CCCGTAAC, the “PBM E-score” value is -0.112.

Regarding GGACTGCA, the “PBM E-score” value is -0.229.

For CTGGGTGA, the “PBM E-score” value was -0.229.

Regarding CCGTTAGC, the “PBM E-score” value turned out to be 0.0331.

Regarding CCGCGCGG, the “PBM E-score” value stood at 0.469.

As to TGTGCCAA, the “PBM E-score” value is 0.117.

With CTCGCGGA, the “PBM E-score” value is -0.0275.

Consider CAACCACG, for which the “PBM E-score” value stood at 0.0433.

For the sequence CACCGTGA, the “PBM E-score” value amounted to -0.114.

Turning to GAATTCTC, the “PBM E-score” value stood at 0.0702.

For GATAGGGC, the “PBM E-score” value was 0.0849.

As to CTTGGTTC, the “PBM E-score” value was 0.197.

With CTGCGCTA, the “PBM E-score” value is -0.221.

Turning to CCGGCTCG, the “PBM E-score” value stood at -0.0179.

As for GAGCCGAA, the “PBM E-score” value was 0.232.

Turning to GAAGGGCA, the “PBM E-score” value came out at 0.231.

Regarding GTTGGGTA, the “PBM E-score” value is -0.109.

As for AACCGCGC, the “PBM E-score” value turned out to be 0.167.
